Pf growth 96h: Primary qHTS for delayed death inhibitors of the malarial parasite plastid, 96 hour incubation; P. falciparum luciferase reporter growth, 96 h; Potency, µM (titrated, usually from 28.7 µM), without a hit: at the top dose activity change, negative = inhibition, most hits filed as inhibitors; 320,000 tested, 6.9% active; further: potency means the concentration at half of the fitted maximal effect; on the % scale 0 is the no-effect control and ±100 the full control effect
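Delayed-death screen, second-generation endpoint: infected erythrocytes, 2% hematocrit, 0.05% parasitemia final; 96 hours at 37 C, 5% CO2; luciferase detection reagent; luminescence decrease equals reduced growth.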
FBPA Giardia inh: qHTS Assay for Inhibitors of Fructose-1,6-bisphosphate Aldolase from Giardia Lamblia. A8B2U2. purified Giardia FBPA. Potency, µM (highest dose often 59.6 µM), inactives show at the highest dose activity, negative = inhibition, most hits filed as inhibitors. 290,000 tested, 0.71% active. AID 2451, 2010; further: potency means the concentration at half of the fitted maximal effect; on the % scale 0 is the no-effect control and ±100 the full control effect; nearly all actives have a fitted effect of over 55% in size
Target sequence (A8B2U2 whole entry, looked up): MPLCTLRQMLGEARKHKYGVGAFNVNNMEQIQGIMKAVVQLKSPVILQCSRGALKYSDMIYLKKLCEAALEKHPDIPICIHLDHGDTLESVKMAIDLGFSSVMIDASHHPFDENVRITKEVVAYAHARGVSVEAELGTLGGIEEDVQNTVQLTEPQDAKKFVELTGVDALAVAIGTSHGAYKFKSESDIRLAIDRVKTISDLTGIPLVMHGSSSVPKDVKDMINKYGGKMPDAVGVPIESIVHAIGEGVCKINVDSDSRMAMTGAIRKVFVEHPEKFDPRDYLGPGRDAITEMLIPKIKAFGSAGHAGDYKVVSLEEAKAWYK
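40 nM FBPA preincubated 10 min at RT with compound (up to 57.5 uM final), then substrate plus GAPDH/TPI/NAD/arsenate coupling and diaphorase/resazurin added. Fluorescence read after 20 min at RT, 525/598 nm.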
Pf growth 48h: Primary qHTS for delayed death inhibitors of the malarial parasite plastid, 48 hour incubation | Potency, µM (highest dose often 28.7 µM), inactives show at the highest dose activity change, negative = inhibition, hits mostly inhibitors | 310,000 tested, 5.9% active | P. falciparum luciferase growth in erythrocytes, 48 h | AID 504832, 2011; further: potency means the concentration at half of the fitted maximal effect; on the % scale 0 is the no-effect control and ±100 the full control effect
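A one-generation exposure of luciferase-tagged malaria parasites in RPMI 1640/Albumax erythrocyte culture, 37 C and 5% CO2. Inhibition is inferred from decreased luminescence after adding detection reagent.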
Shiga toxin inh: A qHTS for Small Molecule Inhibitors of Shiga Toxin; Vero cells, Shiga toxin protein synthesis inhibition reporter; inhibition, % at 38.7 µM; AID 2315, 2010; 290,000 tested, 9.2% active; in the data active means inhibition mostly above about 28%, no sharp cut-off; inactive means mostly below about 43%; further: 0% is about no effect
NS1 function inh: qHTS Assay for Inhibitors of Influenza NS1 Protein Function; Potency, µM (series often up to 46.1 µM), without a hit: at the top dose activity, positive = more growth; 270,000 tested, 0.4% active; AID 2326, 2010; calls by dose curve; further: potency means the concentration at half of the fitted maximal effect; actives are rising curves; nearly all actives have a fitted effect of over 50% in size
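A cell-based growth assay was used: compounds that relieve NS1-induced slow growth of budding yeast raise OD600. Assay medium was yeast nitrogen base with ammonium sulphate and -URA supplement, pH 6.0, with 2% galactose.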
CHX counter: Cycloheximide Counterscreen for Small Molecule Inhibitors of Shiga Toxin; cell reporter, cycloheximide protein synthesis inhibition counterscreen; max response, %; 300,000 tested, 12% active; AID 2314, 2010; in the data active means max response mostly above about 13%, no sharp cut-off; inactive means mostly below about 14%; further: read at 38.3 µM for the half of the compounds with a filed dose; 0% is about no effect
* marks the source's active call; other numbers are inactive results; u = inconclusive; x = no result shown; + = active, no number; [ ] = remark or other dose. Rows were chosen to be rich in hits. Some 21% of all compounds tested hit in one or more screens of this group. Unless noted, the call rests on the fitted dose curve; in most records, active means well fitted curve in the direction sought with a large enough effect; inconclusive means small, poorly fitted or top-dose-only effect, or another doubt; inactive means no such curve, though single readings can be large; an effect the other way counts as inactive or inconclusive.

SMILES	Pf growth 96h	FBPA Giardia inh	Pf growth 48h	Shiga toxin inh	NS1 function inh	CHX counter
CNc1ccc(Br)cc(C(=O)/C=C/c2ccc(OC)cc2OC)c1=O	u	u	u	79.6*	u	64.9*
COc1cccc(-c2nn(-c3ccccc3)cc2CO)c1	x	1.9%	99.3%	60.5*	-42.7%	33.0*
Cc1ccc(OC(=O)c2ccc(S(=O)(=O)N(C)C)cc2)c(-n2nc3ccccc3n2)c1	440.2%	0.8%	284.9%	80.7*	u	34.0*
O=C(C1CC1)N1N=C(c2ccccc2)CC1(O)C(F)(F)C(F)(F)F (configuration not stated)	-5.8%	4.9%	44.9%	x	-11.8%	3.7
O=C1C2=C(Nc3cc([N+](=O)[O-])ccc3N2)O[C@@H]1c1c[nH]c2ccc(COc3ccccc3)cc12	x	x	x	x	12.8%	x
COc1cc(C)cc2c(-c3c(O)cc(O)c4c3C[C@H](C)N[C@@H]4C)cc(-c3cc(-c4c(O)cc(O)c5c4C[C@H](C)N[C@@H]5C)c4cc(C)cc(OC)c4c3O)c(O)c12	x	x	x	x	7.94µM*	x
O=C(Cn1c2[n+](c3ccc(C(F)(F)F)cc31)CCCCC2)c1ccc2c(c1)OCCO2	u	5.0%	u	-9.6	7.2%	4.9
COc1cccc(C(=O)N(Cc2cc3cc(C)ccc3[nH]c2=O)C(C)C)c1	3.7µM*	-16.5%	7.38µM*	7.6	-17.7%	-2.7
CCCCCCCCCCCCCc1ccco1	x	-3.5%	x	x	x	x
O=C(OCCN1CCOCC1)c1ccccc1	29.1%	u	8.6%	8.2	15.0%	2.9
O=C(N/N=C/C(Br)=C/c1ccccc1)c1ccncc1	14.7µM*	-9.1%	10.4µM*	72.6*	-31.8%	37.9*
CCC(CC)CN1CCN=C1N(C)C	0.0%	16.3%	-5.2%	2.0	-10.1%	-1.1
CCOC(=O)CCCNC(=O)N1CCc2nc(-c3ccccc3)c3c(c2C1)CO[C@@H](C)C3	x	6.4%[12.9 µM]	x	x	x	x
Clc1ccc(OCc2nnc(SCc3nnc(-c4ccccc4)o3)o2)c(Cl)c1	x	-16.9%	26.5%	56.0*	-1.4%	39.2*
Cc1ccc(OC(=O)c2cccc(S(=O)(=O)N3CCCC3)c2)c(-n2nc3ccccc3n2)c1	-42.7%	-3.9%	231.4%	+	u	68.9*
CN(C)C(=O)c1cc(C(=O)c2ccccc2Br)c[nH]1	36.7%	-3.2%	-7.9%[0.00184 µM]	48.2	1.7%	11.4
CN1CCC(=C2c3ccccc3CC(=O)c3sccc32)CC1	10.4µM*	-5.4%	14.7µM*	-14.2	-2.3%	-3.4
Cc1cc(Oc2ccccc2)nc(N)n1	u	5.5%	9.0%	13.9	2.4%	-1.3
Cc1ncc(CO)c2c1Oc1nc(-c3ccccc3)nc(SCC(=O)N3CCCCC3)c1C2	u	x	u	-2.3	24.6%	-8.9
CCCc1cc(N2CCCC2)n2nc(C)c(-c3ccccc3)c2n1	u	7.7%	u	-9.4	-11.5%	-1.2
COc1cc(/C=C/C(=O)N2CCC=CC2=O)cc(OC)c1OC	u	6.1%	9.28µM*	x	x	x
O=C(Cn1c2[n+](c3ccc(C(F)(F)F)cc31)CCCCC2)c1cccc([N+](=O)[O-])c1	13.1µM*	-1.5%	14.7µM*	1.0	x	4.2
CCN(CC)S(=O)(=O)c1ccc(NC=C(C#N)C#N)cc1	3.7%	-10.0%	22.2%	-8.7	-0.7%	0.7
COC(=O)c1ccc(-c2nc(-c3cccs3)no2)cc1	-18.0%	0.1%	x	65.4*	-2.2%	40.3*
COc1cc(/C=C/C(=O)Nc2cccnc2)cc(OC)c1OC	9.28µM*	-4.7%	-15.6%	13.4	-18.1%	-1.0
SMILES	Pf growth 96h	FBPA Giardia inh	Pf growth 48h	Shiga toxin inh	NS1 function inh	CHX counter
COc1ccc(-n2c(=O)c(-c3cccc(C#N)c3)nc3cnc(N4CCNCC4)nc32)cc1	x	0.6%	x	x	x	x
CCC(=O)Nc1nc2ccccc2n1Cc1ccccc1Cl	2.94µM*	2.1%	3.29µM*	-3.4	-1.4%	0.7
Cc1csc(SCC(=O)Nc2sccc2C(N)=O)n1	269.8%	-14.4%	293.6%	67.9*	x	36.3*
CCC/C=C(\CCC)C(NS(=O)(=O)c1cccc2cccnc12)c1ccc(-c2ccccc2)cc1 (configuration not stated)	x	-1.8%	x	x	x	x
CCN1C(=O)[C@@H]2[C@@H](c3ccc(-c4ccc(F)cc4)cc3)N3CCCC[C@@]3(C(=O)OC)[C@@H]2C1=O	u	x	10.4µM*	x	x	x
Cc1cccc(NC(=O)c2ccccc2Br)n1	11.7µM*	-2.9%	x	28.0	-11.7%	13.3
NC(=O)c1ccccc1NC(=O)CN1CCCCCC1	u	x	124.1%	19.2	9.5%	11.2
Cc1ccc(C)c(NC(=O)CSc2nnc(CCNC(=O)OC(C)(C)C)o2)c1	-11.2%	2.4%	x	-11.0	9.5%	-7.2
COc1cc(C=O)ccc1OCc1ccc(Cl)nc1	1.2%	-13.2%	154.2%	66.1*	-6.2%	40.9*
CC(c1ncncc1F)[C@](O)(Cn1cncn1)c1ccc(F)cc1F (some centres not stated)	u	x	-11.1%	x	x	x
O=C(CSc1ccc2c(c1)OCCO2)Nc1ncccc1O	54.4%	x	59.6%	x	x	x
[O-][N+](=Nc1ccccc1)c1ccccc1	31.1%	x	26.4%	x	x	x
COc1ccc2c(c1)C(=O)[C@H](OC(=O)Nc1cc(OC)c(OC)c(OC)c1)[C@@H](c1ccc(OC)c(Br)c1)O2	x	-5.1%	x	x	x	x
Cc1ccccc1C(=O)OCCN1CCOCC1	8.28µM*	-9.1%	8.7%	-2.2	11.7%	23.4*
NCC(O)c1ccc(O)c(O)c1 (configuration not stated)	x	u	x	x	-6.2%	x
CN1CCC(=C2c3ccccc3CCc3sccc32)CC1	-29.4%	-6.0%	15.1µM*	-16.8	x	-3.7
COC(=O)Cc1cc(=O)[nH]c(/N=C(\N)Nc2ccc(C(C)C)cc2)n1	0.828µM*	-1.0%	23.9%	10.6	1.9%	-1.7
COC(=O)Cc1cc(=O)[nH]c(/N=C(\N)Nc2cccc(C)c2)n1	11.7µM*	-0.8%	19.4%	-42.0	5.8%	-3.2

From PubChem BioAssay
